Laboratory results published in PubChem BioAssay (NCATS).
Where “and” joins values, the source holds several entries; their conditions need not be identical. Equal values may be shown once. Records with an inconclusive call do not appear. Calls of active or inactive are those of the source. Calls follow the shape of the dose curve; as a rule, active = well fitted inhibition curve with a large enough effect; inconclusive = small, poorly fitted or top-dose-only effect; inactive = flat fitted curve, though single readings scatter.

Experiments:
Assay in all cases: qHTS profiling for inhibitors of Plasmodium falciparum proliferation (AID 504749); also: nearly all actives have a fitted effect of over 60% in size
Conditions in all cases: P. falciparum in erythrocytes, SYBR Green DNA, 72 h; series mostly up to 28.7 µM
CP252 = system: CP252
Summary of the method: (§1)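 Readout was DNA-dye fluorescence from lysed cultures, ex 485/em 535 nm. Parasitized red cells had grown 72 h with compound; data scaled between 0.29 uM artemisinin and DMSO wells and corrected using vehicle-only plates.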

CP256 = system: CP256
Summary of the method: as §1

CP260 = system: CP260
Summary of the method: as §1

CP262 = system: CP262
Summary of the method: as §1

CP265 = system: CP265
Summary of the method: as §1

CP266 = system: CP266
Summary of the method: as §1

CP268 = system: CP268
Summary of the method: as §1

CP269 = system: CP269
Summary of the method: as §1

CP286 = system: CP286
Summary of the method: as §1

CP291 = system: CP291
Summary of the method: as §1

Measured: Potency
Potency is read from the fitted curve at half-maximal effect.

COP(=O)(OC)C(O)C(Cl)(Cl)Cl (stereo not drawn)
inactive: all assays above

CCOC(=O)NC(O)C(Cl)(Cl)Cl (stereo not drawn)
inactive: all assays above

OC(c1ccccc1)(c1ccccc1)C1CCNCC1
inactive: all assays above

Cc1ncc2n1-c1ccc(Cl)cc1C(c1ccccc1F)=NC2
inactive: all assays above

C[C@]12Cc3nonc3C[C@@H]1CC[C@@H]1[C@@H]2CC[C@@]2(C)[C@H]1CC[C@]2(C)O
inactive: all assays above

Cc1ccc(N=CN(C)C=Nc2ccc(C)cc2C)c(C)c1
inactive: all assays above

CCNc1nc(Cl)nc(NCC)n1
inactive: all assays above

C[C@]12CC[C@H]3[C@@H](CC=C4C[C@@H](O)CC[C@@]43C)[C@@H]1CC[C@@H]2O
inactive: all assays above

C[C@H]1C(=O)O[C@@H]2CCN3CC=C(COC(=O)[C@](C)(O)[C@]1(C)O)[C@H]23
inactive: all assays above

CN1C(=O)CN=C(c2ccccc2)c2cc([N+](=O)[O-])ccc21
inactive: all assays above

O=C(O)c1nn(Cc2ccc(Cl)cc2Cl)c2ccccc12
inactive: all assays above

CC(C)C(Br)C(=O)NC(N)=O (stereo not drawn)
inactive: all assays above

NC(=O)OCCCc1ccccc1
inactive: all assays above

CNC(=O)NC(O)C(Cl)(Cl)Cl (stereo not drawn)
inactive: all assays above

CCN(Cc1ccc(Cl)nc1)/C(=C/[N+](=O)[O-])NC
inactive: all assays above

Oc1c(Br)cc(Br)cc1Br
inactive: all assays above

CCCCCCCCCCCC[N+](C)(C)CCOc1ccccc1
active: CP252 7.94 µM | CP256 5.62 µM | CP260 3.98 µM | CP262 5.36 µM | CP265 6.31 µM | CP266 15.1 µM | CP268 9.53 µM | CP269 10.7 µM | CP286 2.51 µM | CP291 8.49 µM

c1ccc2nc(N3CCNCC3)ccc2c1
inactive: all assays above

NCc1cccnc1
inactive: all assays above

CCC(=O)O[C@H]1CC[C@H]2[C@@H]3CCC4=CC(=O)CC[C@]4(C)[C@H]3CC[C@]12C
inactive: all assays above

COc1ccc(C(=O)N2CCCC2=O)cc1
not listed: CP291
inactive: all other assays above

CCS(=O)(=O)C(C)(C)S(=O)(=O)CC
inactive: all assays above

CC(C)[N+](C)(CCC(C(N)=O)(c1ccccc1)c1ccccc1)C(C)C
inactive: all assays above

O=c1n(Cl)c(=O)n(Cl)c(=O)n1Cl
inactive: all assays above

NC(=O)CN1CCCC1=O
inactive: all assays above

CC[n+]1c(-c2ccccc2)c2cc(N)ccc2c2ccc(N)cc21
active: CP252 100 nM and 282 nM | CP256 31.6 nM and 63.1 nM | CP260 199 nM and 398 nM | CP262 95.3 nM and 107 nM | CP265 251 nM and 794 nM | CP266 301 nM and 601 nM | CP268 107 nM and 379 nM | CP269 120 nM and 478 nM | CP286 70.8 nM and 158 nM | CP291 151 nM and 601 nM

CCC1(c2ccccc2)CCC(=O)NC1=O (stereo not drawn)
inactive: all assays above

COP(=O)(OC)OC=C(Cl)Cl
inactive: all assays above

CN(C)C(=S)SSC(=S)N(C)C
active: CP252 3.98 µM | CP256 3.55 µM | CP260 0.891 µM | CP262 2.13 µM | CP265 3.98 µM | CP266 4.78 µM | CP268 3.01 µM | CP269 2.13 µM | CP286 1.26 µM | CP291 3.01 µM

O=C(CCCN1CCC(n2c(=O)[nH]c3ccccc32)CC1)c1ccc(F)cc1
inactive: CP262
active: CP256 3.55 µM | CP260 1.58 µM | CP265 1.12 µM | CP268 3.61 µM | CP269 1.81 µM | CP286 2 µM | CP291 6.42 µM

OC(O)C(Cl)(Cl)Cl
not listed: CP265 | CP266
inactive: all other assays above

ClC1=C(Cl)C2(Cl)C(CBr)CC1(Cl)C2(Cl)Cl (stereo not drawn)
not listed: CP260
inactive: all other assays above

CCC1(CC)C(=O)NC(=O)NC1=O
inactive: all assays above

COC(=O)C1=CCCN(C)C1
not listed: CP260
inactive: all other assays above

C[N+](C)(C)CCOC(=O)C(O)(c1ccccc1)c1ccccc1
not listed: CP266
inactive: all other assays above

CC(Cc1ccccc1)NCc1ccccc1Cl (stereo not drawn)
active: CP265 11.2 µM
inactive: CP262 | CP266 | CP286

COP(=S)(OC)Oc1ccc(Sc2ccc(OP(=S)(OC)OC)cc2)cc1
inactive: all assays above

C[N+]1(CCC(C(N)=O)(c2ccccc2)c2ccccc2)CCCCC1
inactive: all assays above

CC[C@]1(O)CC[C@H]2[C@@H]3CCC4=CCCC[C@@H]4[C@H]3CC[C@@]21C
not listed: CP256 | CP265
inactive: all other assays above

CCN(CC)C(C)C(=O)c1ccccc1 (stereo not drawn)
inactive: all assays above

CN1C(=O)[C@@H](NC(=O)c2cc3ccccc3[nH]2)N=C(c2ccccc2)c2ccccc21
inactive: CP262

Cc1c(Cl)c(=O)oc2cc(OP(=O)(OCCCl)OCCCl)ccc12
active: CP252 8.91 µM | CP256 10 µM | CP262 7.57 µM | CP265 7.94 µM | CP268 12 µM | CP269 12 µM | CP286 11.2 µM | CP291 7.57 µM
